From the supplement of paper PMC13380429
A number with no mark means an inactive call.

Test system: Vero E6 infected with SARS-CoV-2
Experiment: inhibition of SARS-CoV-2 cytopathic effect; higher = more antiviral protection, active = above 15
Settings: 48 h

Row | SMILES | inhibition of SARS-CoV-2 cytopathic effect (1 nM) | inhibition of SARS-CoV-2 cytopathic effect (8.33 nM) [%] | inhibition of SARS-CoV-2 cytopathic effect (100 nM) [%] | inhibition of SARS-CoV-2 cytopathic effect (833.33 nM) [%] | inhibition of SARS-CoV-2 cytopathic effect (10000 nM) [%]
1 | CCCCNC(=O)NS(=O)(=O)c1ccc(C)cc1 [tolbutamide] | 0.11% | 0.83 | -0.09 | 0.89 | -0.3
2 | c1coc(-c2nnc3sc(C4CCCCC4)nn23)c1 [cardionogen-1] | -0.83% | -0.13 | 0.69 | -1.37 | -1.68
3 | c1ccc2sc(SNC3CCCCC3)nc2c1 [N-cyclohexyl-2-benzothiazolesulfenamide] | 2.74% | 0.54 | -0.9 | -0.46 | -3.64
4 | CCN(CC)CCOC(=O)C1(C2CCCCC2)CCCCC1 [dicycloverine] | 17.5% (active) | 0.53 | 2.57 | 0.85 | 1.16
5 | COc1cc(N)c(Cl)cc1C(=O)NC1CN2CCC1CC2 (stereo not given) [zacopride] | 0.12% | -0.23 | -1.28 | -2.33 | -4.26
